This note sets out measurements from publication PMC7862700, “An all-to-all approach to the identification of sequence-specific readers for epigenetic DNA modifications on cytosine”.

What all share (assay): DAPPL (digital affinity profiling via proximity ligation, sequencing); 10 mM Tris-HCl pH 7.5, 50 mM NaCl, 1 mM DTT, 4% glycerol, room temperature, 30 min; GST-TFs on glutathione beads, 16-mer random dsDNA library, 0.1% formaldehyde crosslink after washing; high values mean tight binding
The target in one test is T1, FEV (Homo sapiens, UniProt Q99581 1-238).
T1 sequence: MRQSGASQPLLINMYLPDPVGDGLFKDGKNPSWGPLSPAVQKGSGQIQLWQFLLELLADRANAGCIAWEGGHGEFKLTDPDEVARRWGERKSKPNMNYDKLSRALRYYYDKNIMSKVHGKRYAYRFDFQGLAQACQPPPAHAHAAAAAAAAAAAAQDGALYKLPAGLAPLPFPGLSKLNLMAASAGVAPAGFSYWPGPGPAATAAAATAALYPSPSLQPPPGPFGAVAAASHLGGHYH
The settings on record: protein: recombinant; tags: N-terminal GST; dsDNA, one strand shown. In short, it runs like this: (§1)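 Each value of binding signal is a hexamer's read frequency for a factor divided by the same hexamer's frequency in the tag-only sample. Barcoded, bead-captured GST fusions of human transcription factors made in yeast were pooled with that sample and incubated with 200 nmole of a random double-stranded 16-mer DNA library in Tris/NaCl/DTT/glycerol buffer at room temperature for 30 min. Washing, 0.1% formaldehyde crosslinking, proximity ligation, PCR and Illumina NextSeq500 sequencing followed.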

Another test addresses ETV5 (Homo sapiens, UniProt P41161 1-510). The settings on record: protein: recombinant; tags: N-terminal GST; dsDNA, one strand shown. Put shortly:
as §1

For a further test, the target named is HSF1 (Homo sapiens, UniProt Q00613 1-529). To be noted: protein: recombinant; tags: N-terminal GST; chain copies: 3; dsDNA, one strand shown. Put shortly:
as §1

The target of the next test is T2, SPIC (Homo sapiens, UniProt Q8N5J4 1-248).
T2 sequence: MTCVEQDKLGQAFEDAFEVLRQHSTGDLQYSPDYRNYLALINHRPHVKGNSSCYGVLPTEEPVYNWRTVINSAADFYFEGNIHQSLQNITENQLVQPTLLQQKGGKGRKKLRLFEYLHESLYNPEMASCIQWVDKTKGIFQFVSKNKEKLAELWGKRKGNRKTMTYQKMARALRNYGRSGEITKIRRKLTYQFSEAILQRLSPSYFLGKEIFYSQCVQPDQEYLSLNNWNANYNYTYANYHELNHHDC
The settings on record: protein: recombinant; tags: N-terminal GST; dsDNA, one strand shown. Put shortly:
as §1

The target of a further test is ELF4 (Homo sapiens, UniProt Q99607 1-663). The settings on record: protein: recombinant; tags: N-terminal GST; dsDNA, one strand shown. Put shortly: as §1
ELF4, sequence (Q99607 whole entry): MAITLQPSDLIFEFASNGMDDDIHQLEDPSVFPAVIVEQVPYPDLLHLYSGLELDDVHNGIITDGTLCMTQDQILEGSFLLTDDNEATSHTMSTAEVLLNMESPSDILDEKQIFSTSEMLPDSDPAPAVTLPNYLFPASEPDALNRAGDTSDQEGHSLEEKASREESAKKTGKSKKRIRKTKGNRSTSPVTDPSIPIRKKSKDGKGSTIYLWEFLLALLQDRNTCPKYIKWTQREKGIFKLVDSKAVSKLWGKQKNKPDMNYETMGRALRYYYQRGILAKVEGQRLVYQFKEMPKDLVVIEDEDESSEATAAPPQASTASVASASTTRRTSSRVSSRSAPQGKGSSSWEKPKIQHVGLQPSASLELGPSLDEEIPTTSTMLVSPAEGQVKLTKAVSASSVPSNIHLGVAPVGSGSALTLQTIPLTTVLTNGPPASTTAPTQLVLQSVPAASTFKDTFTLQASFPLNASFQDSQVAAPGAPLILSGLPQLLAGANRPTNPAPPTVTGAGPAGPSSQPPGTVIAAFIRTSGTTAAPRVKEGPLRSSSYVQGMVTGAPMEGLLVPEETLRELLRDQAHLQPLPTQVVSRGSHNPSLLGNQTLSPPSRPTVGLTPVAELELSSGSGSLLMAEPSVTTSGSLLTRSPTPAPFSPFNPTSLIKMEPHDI
The next test concerns the target T3, ELK4 (Homo sapiens, UniProt P28324-2 1-405).
T3 sequence: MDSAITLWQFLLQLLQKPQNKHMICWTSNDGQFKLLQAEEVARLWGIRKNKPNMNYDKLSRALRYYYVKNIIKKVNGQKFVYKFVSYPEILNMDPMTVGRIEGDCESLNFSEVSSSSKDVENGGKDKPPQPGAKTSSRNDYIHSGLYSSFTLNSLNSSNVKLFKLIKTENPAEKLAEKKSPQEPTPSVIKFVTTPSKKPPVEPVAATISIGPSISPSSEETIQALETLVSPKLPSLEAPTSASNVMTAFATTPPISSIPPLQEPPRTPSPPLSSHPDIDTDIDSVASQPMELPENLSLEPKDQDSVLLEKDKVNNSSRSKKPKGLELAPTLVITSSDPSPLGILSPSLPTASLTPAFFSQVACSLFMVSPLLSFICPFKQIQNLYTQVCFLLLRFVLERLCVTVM
To be noted: protein: recombinant; tags: N-terminal GST; dsDNA, one strand shown. In short, it runs like this: as §1

Another test has as its target T4, ETV2 (Homo sapiens, UniProt O00321 1-342).
T4 sequence: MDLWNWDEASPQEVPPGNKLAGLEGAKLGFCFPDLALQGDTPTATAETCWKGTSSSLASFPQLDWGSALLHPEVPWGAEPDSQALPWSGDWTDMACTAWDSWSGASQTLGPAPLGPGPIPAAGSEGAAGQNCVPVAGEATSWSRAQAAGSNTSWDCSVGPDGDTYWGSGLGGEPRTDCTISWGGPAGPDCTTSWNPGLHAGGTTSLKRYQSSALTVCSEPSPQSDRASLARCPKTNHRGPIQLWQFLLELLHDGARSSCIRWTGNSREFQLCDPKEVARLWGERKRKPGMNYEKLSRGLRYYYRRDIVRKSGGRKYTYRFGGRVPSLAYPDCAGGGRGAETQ
To be noted: protein: recombinant; tags: N-terminal GST; dsDNA, one strand shown. Put shortly: as §1

For the next test, the target named is T5, ELF3 (Homo sapiens, UniProt P78545 1-371).
T5 sequence: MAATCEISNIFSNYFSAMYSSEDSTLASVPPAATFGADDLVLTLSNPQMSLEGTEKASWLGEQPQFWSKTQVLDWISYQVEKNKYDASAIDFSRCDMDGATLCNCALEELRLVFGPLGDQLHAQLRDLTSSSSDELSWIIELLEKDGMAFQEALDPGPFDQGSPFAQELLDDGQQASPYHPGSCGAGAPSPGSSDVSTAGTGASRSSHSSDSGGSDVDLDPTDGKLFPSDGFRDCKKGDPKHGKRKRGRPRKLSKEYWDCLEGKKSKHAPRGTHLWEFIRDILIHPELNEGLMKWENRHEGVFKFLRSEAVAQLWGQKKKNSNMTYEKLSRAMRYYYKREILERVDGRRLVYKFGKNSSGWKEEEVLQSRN
The settings on record: protein: recombinant; tags: N-terminal GST; dsDNA, one strand shown. Put shortly: as §1

In a further test the target is CRX (Homo sapiens, UniProt O43186 1-299). The settings on record: protein: recombinant; tags: N-terminal GST; dsDNA, one strand shown. In short, it runs like this:
as §1

Another test addresses ETV1 (Homo sapiens, UniProt P50549 1-477). The settings on record: protein: recombinant; tags: N-terminal GST; dsDNA, one strand shown. Put shortly:
as §1

For another test, the target named is T6, ERF (Homo sapiens, UniProt P50548 1-548).
T6 sequence: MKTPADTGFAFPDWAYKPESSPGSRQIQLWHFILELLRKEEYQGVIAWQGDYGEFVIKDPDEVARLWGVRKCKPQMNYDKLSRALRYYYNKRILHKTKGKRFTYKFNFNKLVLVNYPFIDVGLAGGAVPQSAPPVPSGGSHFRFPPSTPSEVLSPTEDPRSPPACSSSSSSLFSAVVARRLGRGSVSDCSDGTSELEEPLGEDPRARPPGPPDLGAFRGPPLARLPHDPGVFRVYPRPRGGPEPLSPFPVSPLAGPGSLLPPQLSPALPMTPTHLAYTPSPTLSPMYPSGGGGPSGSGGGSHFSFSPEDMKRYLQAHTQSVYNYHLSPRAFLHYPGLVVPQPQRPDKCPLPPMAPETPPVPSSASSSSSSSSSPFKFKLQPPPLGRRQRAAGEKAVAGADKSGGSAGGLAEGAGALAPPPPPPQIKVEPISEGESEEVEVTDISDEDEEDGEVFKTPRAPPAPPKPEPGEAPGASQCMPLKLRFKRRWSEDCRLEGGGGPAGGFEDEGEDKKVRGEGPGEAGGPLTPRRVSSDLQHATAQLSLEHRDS
The settings on record: protein: recombinant; tags: N-terminal GST; dsDNA, one strand shown. In short, it runs like this: as §1

Another test addresses T7, ETV3L (Homo sapiens, UniProt Q6ZN32 1-361).
T7 sequence: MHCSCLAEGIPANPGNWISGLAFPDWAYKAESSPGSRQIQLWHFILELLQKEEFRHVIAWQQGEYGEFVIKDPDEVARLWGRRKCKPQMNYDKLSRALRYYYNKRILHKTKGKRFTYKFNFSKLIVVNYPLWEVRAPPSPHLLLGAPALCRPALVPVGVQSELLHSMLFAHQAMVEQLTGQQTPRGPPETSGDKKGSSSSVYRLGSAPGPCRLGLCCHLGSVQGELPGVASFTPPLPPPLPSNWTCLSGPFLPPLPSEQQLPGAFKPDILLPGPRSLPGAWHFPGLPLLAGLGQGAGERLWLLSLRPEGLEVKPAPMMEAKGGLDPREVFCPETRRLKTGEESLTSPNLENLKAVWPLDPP
The settings on record: protein: recombinant; tags: N-terminal GST; dsDNA, one strand shown. Put shortly: as §1

A further test addresses T8, ETS2 (Homo sapiens, UniProt P15036 1-469).
T8 sequence: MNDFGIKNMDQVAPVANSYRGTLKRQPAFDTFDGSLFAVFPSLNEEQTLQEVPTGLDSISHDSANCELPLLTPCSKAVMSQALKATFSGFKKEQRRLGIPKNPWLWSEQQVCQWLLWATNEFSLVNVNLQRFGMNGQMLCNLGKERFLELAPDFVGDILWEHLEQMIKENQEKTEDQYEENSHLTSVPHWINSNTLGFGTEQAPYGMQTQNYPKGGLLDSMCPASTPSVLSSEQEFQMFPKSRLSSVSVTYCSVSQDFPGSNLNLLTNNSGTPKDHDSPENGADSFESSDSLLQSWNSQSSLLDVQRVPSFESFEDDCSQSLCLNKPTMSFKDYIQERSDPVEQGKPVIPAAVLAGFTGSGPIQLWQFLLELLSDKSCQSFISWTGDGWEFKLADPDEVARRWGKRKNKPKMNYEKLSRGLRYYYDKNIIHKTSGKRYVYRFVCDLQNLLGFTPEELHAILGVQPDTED
The settings on record: protein: recombinant; tags: N-terminal GST; dsDNA, one strand shown. Put shortly:
as §1

A further test concerns the target T9, SPDEF (Homo sapiens, UniProt O95238 1-335).
T9 sequence: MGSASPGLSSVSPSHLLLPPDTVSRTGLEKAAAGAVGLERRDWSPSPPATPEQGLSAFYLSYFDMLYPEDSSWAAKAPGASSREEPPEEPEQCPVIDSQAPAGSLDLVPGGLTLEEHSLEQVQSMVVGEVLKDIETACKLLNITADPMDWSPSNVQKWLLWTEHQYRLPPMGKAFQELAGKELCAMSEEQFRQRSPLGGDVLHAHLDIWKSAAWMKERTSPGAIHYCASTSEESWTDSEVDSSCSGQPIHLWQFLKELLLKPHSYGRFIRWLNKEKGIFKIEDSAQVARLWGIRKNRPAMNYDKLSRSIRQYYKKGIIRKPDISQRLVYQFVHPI
The settings on record: protein: recombinant; tags: N-terminal GST; dsDNA, one strand shown. Put shortly:
as §1

The target of another test is T10, ETV7 (Homo sapiens, UniProt Q9Y603 1-341).
T10 sequence: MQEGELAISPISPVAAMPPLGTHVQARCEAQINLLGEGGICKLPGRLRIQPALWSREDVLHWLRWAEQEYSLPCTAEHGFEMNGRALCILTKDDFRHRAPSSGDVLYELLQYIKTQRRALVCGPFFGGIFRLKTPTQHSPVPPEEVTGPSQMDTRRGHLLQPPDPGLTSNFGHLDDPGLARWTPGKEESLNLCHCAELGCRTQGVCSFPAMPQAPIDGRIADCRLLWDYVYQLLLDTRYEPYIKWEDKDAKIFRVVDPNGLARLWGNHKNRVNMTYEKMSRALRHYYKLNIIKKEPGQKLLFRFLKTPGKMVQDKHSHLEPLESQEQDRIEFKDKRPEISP
The settings on record: protein: recombinant; tags: N-terminal GST; dsDNA, one strand shown. Put shortly:
as §1

A further test has as its target T11, ELF5 (Homo sapiens, UniProt Q9UKW6-2 1-255).
T11 sequence: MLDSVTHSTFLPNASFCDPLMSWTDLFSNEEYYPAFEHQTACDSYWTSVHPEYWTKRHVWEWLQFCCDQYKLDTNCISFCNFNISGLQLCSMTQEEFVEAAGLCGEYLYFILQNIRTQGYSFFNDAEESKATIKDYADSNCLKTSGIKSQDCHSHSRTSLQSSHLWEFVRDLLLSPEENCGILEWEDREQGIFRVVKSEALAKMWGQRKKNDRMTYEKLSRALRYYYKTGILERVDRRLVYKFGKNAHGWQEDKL
To be noted: protein: recombinant; tags: N-terminal GST; dsDNA, one strand shown. In short, it runs like this: as §1

The target of the next test is T12, ETV3 (Homo sapiens, UniProt P41162-2 1-143).
T12 sequence: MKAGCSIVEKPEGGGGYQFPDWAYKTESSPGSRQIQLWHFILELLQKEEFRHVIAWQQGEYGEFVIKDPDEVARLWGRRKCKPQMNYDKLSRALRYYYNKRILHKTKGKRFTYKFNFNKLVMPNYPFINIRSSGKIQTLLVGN
The settings on record: protein: recombinant; tags: N-terminal GST; dsDNA, one strand shown. In short, it runs like this: as §1

In another test the target is ETV6 (Homo sapiens, UniProt P41212 1-452). The settings on record: protein: recombinant; tags: N-terminal GST; dsDNA, one strand shown. Put shortly:
as §1

ETV5, sequence (P41161 whole entry): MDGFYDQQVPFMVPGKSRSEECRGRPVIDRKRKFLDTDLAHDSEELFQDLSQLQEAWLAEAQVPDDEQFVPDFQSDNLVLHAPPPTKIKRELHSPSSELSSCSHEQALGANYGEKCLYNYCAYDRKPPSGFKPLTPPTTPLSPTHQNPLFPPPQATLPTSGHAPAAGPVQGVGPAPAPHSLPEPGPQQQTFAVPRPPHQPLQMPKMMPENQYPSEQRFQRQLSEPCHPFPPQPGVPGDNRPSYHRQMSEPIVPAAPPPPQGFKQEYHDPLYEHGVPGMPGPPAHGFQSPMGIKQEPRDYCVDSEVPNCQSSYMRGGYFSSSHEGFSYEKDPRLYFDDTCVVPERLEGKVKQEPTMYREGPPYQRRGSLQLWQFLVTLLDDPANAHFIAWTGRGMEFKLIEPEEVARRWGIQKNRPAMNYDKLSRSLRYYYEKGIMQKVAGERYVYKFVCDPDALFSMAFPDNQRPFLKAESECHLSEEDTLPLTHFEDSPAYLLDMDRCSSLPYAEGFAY
CRX, sequence (O43186 whole entry): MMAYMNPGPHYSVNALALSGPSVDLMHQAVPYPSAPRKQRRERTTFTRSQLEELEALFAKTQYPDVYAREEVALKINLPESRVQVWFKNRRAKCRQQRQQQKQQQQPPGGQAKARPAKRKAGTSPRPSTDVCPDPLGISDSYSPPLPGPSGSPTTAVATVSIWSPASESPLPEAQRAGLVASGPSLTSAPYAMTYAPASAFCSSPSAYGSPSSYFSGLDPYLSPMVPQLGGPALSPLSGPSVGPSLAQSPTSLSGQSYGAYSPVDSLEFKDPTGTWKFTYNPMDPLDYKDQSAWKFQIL
ETV1, sequence (P50549 whole entry): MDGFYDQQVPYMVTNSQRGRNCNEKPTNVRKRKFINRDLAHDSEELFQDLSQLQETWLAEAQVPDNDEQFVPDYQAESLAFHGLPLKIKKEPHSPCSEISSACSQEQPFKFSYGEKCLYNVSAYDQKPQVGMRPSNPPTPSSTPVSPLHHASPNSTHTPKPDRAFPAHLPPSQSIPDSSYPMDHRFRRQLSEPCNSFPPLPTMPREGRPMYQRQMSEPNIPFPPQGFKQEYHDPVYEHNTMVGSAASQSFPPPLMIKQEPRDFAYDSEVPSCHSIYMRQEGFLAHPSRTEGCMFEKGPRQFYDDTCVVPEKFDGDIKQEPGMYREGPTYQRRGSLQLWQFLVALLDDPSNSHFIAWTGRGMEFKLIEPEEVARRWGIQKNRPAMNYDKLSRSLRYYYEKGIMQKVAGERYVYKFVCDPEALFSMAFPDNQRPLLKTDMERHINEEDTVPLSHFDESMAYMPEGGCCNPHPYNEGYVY
ETV6, sequence (P41212 whole entry): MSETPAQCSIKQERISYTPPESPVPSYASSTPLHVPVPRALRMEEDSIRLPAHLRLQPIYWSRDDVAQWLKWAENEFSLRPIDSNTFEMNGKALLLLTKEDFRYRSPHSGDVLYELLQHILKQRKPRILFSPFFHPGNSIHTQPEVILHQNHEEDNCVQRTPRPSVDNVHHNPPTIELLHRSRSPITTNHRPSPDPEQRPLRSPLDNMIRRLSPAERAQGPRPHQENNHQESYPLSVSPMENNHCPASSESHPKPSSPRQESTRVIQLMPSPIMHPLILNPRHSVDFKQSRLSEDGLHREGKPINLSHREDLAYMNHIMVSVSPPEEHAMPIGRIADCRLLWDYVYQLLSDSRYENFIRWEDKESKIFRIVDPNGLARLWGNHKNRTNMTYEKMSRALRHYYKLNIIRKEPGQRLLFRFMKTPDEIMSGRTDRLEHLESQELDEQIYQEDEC
HSF1, sequence (Q00613 whole entry): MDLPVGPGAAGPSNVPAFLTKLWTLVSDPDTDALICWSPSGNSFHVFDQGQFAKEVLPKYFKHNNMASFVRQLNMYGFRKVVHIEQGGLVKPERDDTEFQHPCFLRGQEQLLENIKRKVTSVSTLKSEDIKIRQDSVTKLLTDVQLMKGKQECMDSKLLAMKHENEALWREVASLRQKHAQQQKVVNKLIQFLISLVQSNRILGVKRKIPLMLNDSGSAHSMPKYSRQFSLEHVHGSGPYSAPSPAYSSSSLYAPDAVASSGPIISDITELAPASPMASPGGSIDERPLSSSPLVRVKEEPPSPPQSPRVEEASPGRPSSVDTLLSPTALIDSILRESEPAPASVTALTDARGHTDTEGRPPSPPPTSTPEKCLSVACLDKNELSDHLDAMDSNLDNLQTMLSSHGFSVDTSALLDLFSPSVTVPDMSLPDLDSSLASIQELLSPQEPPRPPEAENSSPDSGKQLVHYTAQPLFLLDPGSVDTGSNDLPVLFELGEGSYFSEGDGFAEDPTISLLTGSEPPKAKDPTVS

For the sequence CTATTT, the binding signal is 1.68 fold enrichment (6-mer frequency, TF over GST control) with FEV; 1.64 fold enrichment (6-mer frequency, TF over GST control) with ETV5; 1.45 fold enrichment (6-mer frequency, TF over GST control) with HSF1; 2.07 fold enrichment (6-mer frequency, TF over GST control) in the test with SPIC; 1.69 fold enrichment (6-mer frequency, TF over GST control) in the test with ELF4; 1.88 fold enrichment (6-mer frequency, TF over GST control) with ELK4. The binding signal in the test with ETV2 was 1.68 fold enrichment (6-mer frequency, TF over GST control); in the test with ELF3, 2.07 fold enrichment (6-mer frequency, TF over GST control); with CRX it was 1.64 fold enrichment (6-mer frequency, TF over GST control); with ETV1, 1.74 fold enrichment (6-mer frequency, TF over GST control); in the test with ERF it was 1.63 fold enrichment (6-mer frequency, TF over GST control); with ETV3L, 1.82 fold enrichment (6-mer frequency, TF over GST control). Moreover, the binding signal was 1.71 fold enrichment (6-mer frequency, TF over GST control) with ETS2; 1.57 fold enrichment (6-mer frequency, TF over GST control) in the test with SPDEF; 1.66 fold enrichment (6-mer frequency, TF over GST control) in the test with ETV7; 1.72 fold enrichment (6-mer frequency, TF over GST control) with ELF5; 1.63 fold enrichment (6-mer frequency, TF over GST control) in the test with ETV3; 1.9 fold enrichment (6-mer frequency, TF over GST control) with ETV6.
